Screens as filed in PubChem.
ROC1-CUL1 inh: human ROC1-CUL1 E3 ligase inhibition | inhibition, % at 10 µM | P62877+Q13616 | actives 0.6% (n = 140,000) | in vitro K48 di-Ub FRET, acceptor:donor ratio, 45 min | AID 1347404; in the data active = inhibition above about 25%
Target sequence (P62877 whole entry, looked up): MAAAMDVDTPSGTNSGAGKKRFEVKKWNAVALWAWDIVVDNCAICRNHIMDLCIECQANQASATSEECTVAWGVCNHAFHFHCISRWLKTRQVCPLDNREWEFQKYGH
Target sequence (Q13616 whole entry, looked up): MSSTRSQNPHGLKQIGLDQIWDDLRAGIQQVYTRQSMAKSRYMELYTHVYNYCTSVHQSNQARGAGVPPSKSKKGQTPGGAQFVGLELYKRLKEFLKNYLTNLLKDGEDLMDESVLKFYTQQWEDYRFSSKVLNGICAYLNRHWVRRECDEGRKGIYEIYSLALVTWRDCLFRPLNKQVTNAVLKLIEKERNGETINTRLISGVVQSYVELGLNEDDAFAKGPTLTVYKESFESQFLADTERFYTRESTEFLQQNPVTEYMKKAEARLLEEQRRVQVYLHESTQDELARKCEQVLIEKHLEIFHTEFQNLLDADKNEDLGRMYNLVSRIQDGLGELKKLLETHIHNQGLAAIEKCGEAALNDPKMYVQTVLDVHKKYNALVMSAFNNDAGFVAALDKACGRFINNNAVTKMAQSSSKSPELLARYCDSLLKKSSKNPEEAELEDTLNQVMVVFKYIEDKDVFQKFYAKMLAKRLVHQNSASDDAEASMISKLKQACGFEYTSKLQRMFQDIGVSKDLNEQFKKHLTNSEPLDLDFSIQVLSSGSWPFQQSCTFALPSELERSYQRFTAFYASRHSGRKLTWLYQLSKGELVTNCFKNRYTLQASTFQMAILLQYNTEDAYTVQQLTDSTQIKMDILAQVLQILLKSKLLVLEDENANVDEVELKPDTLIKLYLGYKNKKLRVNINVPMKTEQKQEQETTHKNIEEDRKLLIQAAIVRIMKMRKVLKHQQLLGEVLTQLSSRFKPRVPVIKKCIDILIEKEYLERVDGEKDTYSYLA
An asterisk follows results filed as active. The full list was thinned out, with hits kept by preference.

SMILES	ROC1-CUL1 inh
COc1nc(Cl)cn(-c2ccc(C)cc2)c1=O	3.4
CC1(C)OC(=O)C(=Cc2ccc(Nc3cc(C(F)(F)F)cc(C(F)(F)F)c3)o2)C(=O)O1	87.9*
O=C(NN1C(=O)/C(=C/c2ccc(Cl)cc2Cl)SC1=S)c1ccccc1Cl	1.1
CCOC(=O)C1=C(C)N=c2s/c(=C/c3cc(Br)c(O)c(Br)c3)c(=O)n2C1c1ccc(Cl)cc1 (stereo not given)	82.6*
Cc1cc(C)n(Cc2nc(-c3c(C)ncc4c3CCN(CC3CC3)C4)no2)n1	36.9*
COc1ccc(CCNC(=O)CSc2nnc3sc4ccccc4n23)cc1OC	1.9
CCOc1cc(/C=C2/C(=N)N3N=C(C(C)C)SC3=NC2=O)ccc1OCCOc1cccc(C)c1	0.2
CCCNS(=O)(=O)c1cccc2c(N)cccc12	57.5*
COC(=O)c1cccc(-c2ccc(/C=C3/C(=O)NN(c4ccc(C)cc4)C3=O)o2)c1	14.8
O=C(NNC(=S)Nc1ccccc1)c1ccc(NC(=O)C2CC2)cc1	-1.3
Cc1cc(C)cc(N2C(=O)/C(=C/c3cn(CC(=O)N4CCC(C)CC4)c4ccccc34)C(=O)NC2=S)c1	-5.7
CC(C)c1ccc(/C=C/C(=O)NCc2ccc3c(c2)OCO3)cc1	-0.1
O=C1CC(Cc2ccc(Cl)cc2)C(=O)N1c1ccc(I)cc1 (stereo not given)	-1.2
Cc1ccc(C)c(Cn2c(=O)n(CCCC(=O)NCCc3ccc(Cl)cc3)c(=O)c3ccccc32)c1	1.6
O=C(Cc1cccnc1)N(CC1CCN(Cc2ccccc2F)CC1)CC1CCCO1 (stereo not given)	8.2
COc1ccc(NCn2nnc3ccccc32)cc1	5.2
CCCOC(=O)c1nccnc1C(=O)Nc1cc(Cl)cc(Cl)c1	2.2
Cc1ccc(Nc2nc(Nc3ccc(C)c(C)c3)nc(N3CCOCC3)n2)cc1C	-4.2
CSC1=NC(=O)C2C(=NC(=O)CC2c2cc(F)cc(F)c2)N1C (stereo not given)	-10.0
Cc1ccc(CSc2nnc(N3C(=O)C(=O)C(C(=O)c4cc5ccccc5o4)C3c3ccc(OCc4ccccc4)cc3)s2)cc1 (stereo not given)	46.8*
CC1(C)CC(=O)C(C(c2ccccc2OC(=O)c2ccccc2)C2C(=O)CC(C)(C)CC2=O)C(=O)C1	-11.3
COc1cc(C(=O)N2CCN(CCc3ccccn3)CC2)cc(OC)c1OC	-1.7
Cc1ccc(NC(=O)/C(C#N)=C\c2ccc(N(C)C)cc2)cc1C	10.7
CCOc1cc(/C=C2\C(=O)NN(c3ccccc3)C2=O)cc(Br)c1OCCCOc1cccc(C)c1	34.6*
CC(=O)N1/C(=C/c2ccc(O)cc2)C(=O)c2ccccc21	60.2*
SMILES	ROC1-CUL1 inh
CCN1CC=C2C(C#N)C(=N)C(C#N)(C#N)C(c3cccc(F)c3)C2C1 (stereo not given)	46.6*
CCOC(=O)C1=C(C)N=c2s/c(=C\c3cc(Cl)ccc3O)c(=O)n2C1c1ccc(OCC)cc1 (stereo not given)	6.2
COc1ccc(CNCCN2CCCC2)cc1OCC(O)CN(C)C(C)C (stereo not given)	0.4
CCOC(=O)C1=C(C)N=c2s/c(=C\c3ccc(O)cc3)c(=O)n2C1c1ccc(F)cc1 (stereo not given)	6.6
CN1C(=S)N(c2ccc(Cl)cc2)C(=O)/C1=C/c1cn(CC(=O)NCc2ccco2)c2ccccc12	6.7
Clc1ccc(SCc2ccc(Br)cc2)cc1	-2.0
Cc1cccc(/C=N/Nc2cc(N3CCCCC3)nc(N3CCCCC3)n2)c1	1.3
CCOC(=O)C1=C(C)N=c2s/c(=C\c3ccc4c(c3)OCO4)c(=O)n2C1c1ccc(OC)cc1 (stereo not given)	10.4
C=C(C)CSc1nc2sc3c(c2c(=O)n1-c1ccccc1)CC(C)(C)OC3	0.3
CC(CNC(=O)/C=C/c1cccc(Cl)c1)NC(=O)/C=C/c1cccc(Cl)c1 (stereo not given)	-1.5
COc1cccc2c(C)cc(=O)n(CC(=O)N3CCOCC3)c12	15.9
CC(NCC(O)COc1ccccc1)C(=O)NCCC(=O)O (stereo not given)	-2.7
O=C1NN(c2ccc(I)cc2)C(=O)/C1=C\c1ccc(O)cc1O	-15.2
O=C1NN(c2ccc(Br)cc2)C(=O)/C1=C\c1ccc2c(c1)OCO2	7.9
CCCOc1c(I)cc(C(=O)Nc2ccccc2)cc1OCC	-8.7
CCOc1ccc(Br)cc1/C=C1/C(=O)NN(c2ccc(I)cc2)C1=O	21.3
CN1C(=O)C(Sc2ccc([N+](=O)[O-])cc2)C(=O)c2ccccc21 (stereo not given)	-0.6
O=C(Cn1cnc([N+](=O)[O-])n1)NC1CCCC1	-2.6
CCOc1ccccc1/C=C1\C(=O)NN(c2ccc(C)c(C)c2)C1=O	46.8*
COc1cc(C(=O)OCCN2CCN(C(=O)c3cccnc3Cl)CC2)cc(OC)c1OC	4.8
O=C(/C=C/c1cccs1)c1ccc2c(c1)OCCO2	1.3
O=C(C(C(F)(F)F)C(F)(F)F)N1CCN(Cc2ccccc2)CC1	53.2*
